40 sequences from the supplement of paper PMC6555819 can be followed below.

This test deals with VDR:RXRa (NR concentration 270 nM, RXRa partner concentration 90 nM). Nature of the test: PBM binding z-score (relative to random genomic background probes); higher = stronger binding; sequences stand for … in GC…GCGATTGACAGCGTAGAATGAAGG
How it is done:
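Protein-binding microarray (Agilent 4x180K custom design, double-stranded 60-nt probes: 5' GC cap, 34-nt variable region, 24-nt constant primer region; full probe sequence given). Purified or IVT nuclear receptor:RXRα heterodimers (3:1 NR:RXRα, mostly 270:90 nM) or homodimers were incubated for 1 h in PBS with 2% milk and no ligand, then detected with Alexa488 antibodies. Fluorescence from o1-orientation probes (~5 replicates averaged) was converted to z-scores against 500 random hg19 background probes. Variable regions are seed direct-repeat (DR0–DR5) sites, all their single-nucleotide variants and half-site ablations.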
In the case of TTACCAAGGTGAAAGGTCGTTGAGGCACGCCTTG, the PBM binding z-score stood at 3.55.

The sequence TTATCAAGGTGAAAGGTCGTTGATGCACGCCTTG returned a PBM binding z-score of 3.29. With CCTTACGGGTCACTGACAGCTTATAGCATTTGGA the figure was 3.11.

Sequence CGAACTAGGTCAGAGGACAGTGAAAGGCGACGTA registered a PBM binding z-score of 0.161. Sequence CTCGAAAGGTCAGTTGAGGTGAGTATACGGATAA showed a PBM binding z-score of 4.7. With ATATGTAGGTTAGGGTCATTAAGAAAGTAGGGAA the figure was 3.86; with CCTTACAGGTCACGAGGTTATAGCACGACGAGCG, 5.04; with CGTTCAAGGTCATAGGAGGTCAGTGAAGACAGAT, 6.67. The value for CCGAGTAGGTTGCGAGGGGGCATTCAGTGCGAAT was 4.26. With ATCTCTAGGTTAAAGTTCAGTGAATCCCGAGGAT the figure was 2.76; with TCTGCTAGGTCAGTTGGGCAGCTAACGAGCTGCC, -0.0977; with ACTCGGAGGACAAAGGTGAGAGCTACGCCAGTGA, 0.122. ACTAGTTGCTCAGCTGAGGTCACACACAATTCGG yielded a PBM binding z-score of 3.65.

CCTAGCAGGCCAGGTTCACTCAAGCATTTCGCTT returned a PBM binding z-score of 2.09. The value for CGAACTAGGTCACCAGGAAAGTGAAGAGGTTGGA was 1.66.

TCTAGTTGGTTACGGAGGTCACACACGACGGGTA gave a PBM binding z-score of 4.27. With CTATGTAGGTTAAGGGGGTGATTCAGTTTGAAAG the figure was 3.99; with TAGCCTAGGTCACGGGCCAGTATACCACGCGAAC, 2.94; with TCTAGTAGGTTACGGGGGCATTCAGGGATGAAGA, 4.39. The value for AGTAGCAGGCCAAGGGTCACTCAAGATTAGTCCG was 2.94. The value for CGTCCAAGGTCAGAGAGGTCAGTGTATGCCGAGT was 7.31; that for GCTATTAGGTGAAAGGGCAACCGAATGATTCTCG was 0.806. In the case of CGAACTAAGTCAAAGGACAGTGAAAGGCGACGTA, the PBM binding z-score is -0.259. Sequence CGAACTAGGTCACAAGGACAGTGAAGAGGTTGGA registered a PBM binding z-score of 1.83. In turn, CCTACTGTGCCATTCAGAGGTCATTGATCATATG registered a PBM binding z-score of 4.25. The value for CCTTACCGGTCAAGGTTATAGCACGGGTGGTACG was 0.829; that for ATCGAACGGTCGACGAGGTGAGTATACACCGTTT was 0.299; that for TCGAGTAGGTTACGGGGGCATTCAAGGATGAAGA was 3.74. The value for CGAACCAGGTCAAAGGACAGTGAAAGGCGACGTA was 2.44; that for CCGAGTAGGTTACGCGGGGGCATTCAGTGCGAAT was 5.48.

Sequence CCTTACGGGTCAAGGTTGTAGCACGGGTGGTACG returned a PBM binding z-score of 3.02.

Sequence ATATGTAGGTTAGCTGGAGTCATTCAGACTAGGC yielded a PBM binding z-score of 0.533. As for TCTGCTAGGTCAGGTGGTCAGCTAACGAGCTGCC, the PBM binding z-score amounted to 0.132.

The sequence ATATGTAGCTTAAGGGTCATTCAGGTTGGTTCGC came in with a PBM binding z-score of 5.26.

In turn, TCGAGTAGGTTACGGGGGAATTCAGGGATGAAGA registered a PBM binding z-score of 1.25. With CTATGTAGGTTAAGGGGGTCATTCATTTTGAAAG the figure was 7.08; with CGTCAAAGTTCAAGCTAACGTAACAGAAAGCAGC, 4.18; with ATATGTAGGTAACATCCGGGTCATTCAGGCTATG, 3.75.

CGAACTAGGGCACCAGGACAGTGAAGAGGTTGGA gave a PBM binding z-score of -0.582. Turning to CCTACTGGGCCACGTAAGGTCATTGATTCAGTGA, the PBM binding z-score amounted to 3.69.
